Bioassay records as filed in PubChem BioAssay.
An excerpt weighted towards active compounds, which were near 2.8% of everything screened.
KDM5B inhibitor: blocks human KDM5B histone demethylase activity. KDM5B demethylase, FDH-coupled NADH fluorescence (FDH is formaldehyde dehydrogenase). 2.6% of 220,000 active. Potency, µM (titrated, usually from 57.7 µM), usual class: inhibitors; also: potency is read from the fitted curve at half-maximal effect; 0% is about no effect; nearly all actives have a fitted effect of over 70% in size
Target sequence (Q9UGL1 whole entry, looked up): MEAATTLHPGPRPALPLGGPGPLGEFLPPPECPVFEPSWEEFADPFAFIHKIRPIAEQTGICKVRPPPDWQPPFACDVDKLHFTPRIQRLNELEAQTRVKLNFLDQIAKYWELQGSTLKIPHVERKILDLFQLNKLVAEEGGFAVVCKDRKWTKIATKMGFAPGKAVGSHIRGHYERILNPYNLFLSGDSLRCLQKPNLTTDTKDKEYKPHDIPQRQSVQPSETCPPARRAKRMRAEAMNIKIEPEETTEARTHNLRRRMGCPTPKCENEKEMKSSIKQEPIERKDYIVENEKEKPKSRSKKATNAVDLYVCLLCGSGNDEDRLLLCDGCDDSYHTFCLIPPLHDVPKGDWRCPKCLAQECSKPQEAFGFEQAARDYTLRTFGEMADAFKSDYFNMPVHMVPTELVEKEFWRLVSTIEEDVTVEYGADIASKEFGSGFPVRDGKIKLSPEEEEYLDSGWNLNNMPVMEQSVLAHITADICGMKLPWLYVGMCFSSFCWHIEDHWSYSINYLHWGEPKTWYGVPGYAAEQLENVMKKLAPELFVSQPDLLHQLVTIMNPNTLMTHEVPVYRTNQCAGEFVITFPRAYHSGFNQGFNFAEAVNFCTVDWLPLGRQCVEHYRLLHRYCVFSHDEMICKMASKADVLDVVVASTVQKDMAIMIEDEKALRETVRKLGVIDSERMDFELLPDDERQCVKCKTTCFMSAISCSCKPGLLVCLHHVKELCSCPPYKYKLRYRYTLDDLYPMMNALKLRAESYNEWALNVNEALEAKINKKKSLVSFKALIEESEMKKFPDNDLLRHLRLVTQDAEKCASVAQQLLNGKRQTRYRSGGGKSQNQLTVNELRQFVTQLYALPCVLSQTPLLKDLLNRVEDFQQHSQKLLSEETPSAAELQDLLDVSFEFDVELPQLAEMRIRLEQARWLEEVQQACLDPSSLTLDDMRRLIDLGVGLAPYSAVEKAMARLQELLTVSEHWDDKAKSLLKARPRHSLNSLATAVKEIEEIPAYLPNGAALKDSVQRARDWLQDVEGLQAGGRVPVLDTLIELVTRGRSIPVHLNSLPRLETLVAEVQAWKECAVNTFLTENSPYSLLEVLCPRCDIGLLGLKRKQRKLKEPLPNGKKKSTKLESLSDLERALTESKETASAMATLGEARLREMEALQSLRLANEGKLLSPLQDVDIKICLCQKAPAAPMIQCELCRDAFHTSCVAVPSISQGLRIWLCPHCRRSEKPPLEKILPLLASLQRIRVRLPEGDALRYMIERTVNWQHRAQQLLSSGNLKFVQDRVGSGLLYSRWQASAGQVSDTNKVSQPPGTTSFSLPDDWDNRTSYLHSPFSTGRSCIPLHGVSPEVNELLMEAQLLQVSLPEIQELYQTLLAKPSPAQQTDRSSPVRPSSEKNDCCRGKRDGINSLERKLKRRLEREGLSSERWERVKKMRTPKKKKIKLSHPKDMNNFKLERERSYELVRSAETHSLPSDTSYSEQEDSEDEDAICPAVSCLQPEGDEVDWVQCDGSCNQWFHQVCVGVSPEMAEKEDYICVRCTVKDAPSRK
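Coupled FDH/NAD⁺ fluorescence readout. KDM5BΔAP 200 nM final; compound titration, 10 min RT preincubation; substrate mix 12.5 µM H3K4me3, 25 µM 2-OG, 50 µM Fe(II), 100 µM ascorbate, 0.25 mM NAD⁺, 0.25 U/mL FDH; ΔRFU over 30 min.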
IP6K1 inh: inhibitors of human IP6K1. Q92551. IP6K1 kinase, ADP-Glo luminescence, 2 h; active compounds read low. activity change, % (series mostly up to about 58 µM). 0.81% of 140,000 active; in the data active = activity change below about -25%; also: % is scaled to controls: 0 for no effect and ±100 for the full control effect
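ADP-Glo luminescence measures ADP made by human IP6K1 during a 2 h RT reaction with ATP/IP6 (mix at 1.3 mM/130 uM); top library doses 57.5 and 19.1 uM final.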
SNCA expr inhib: SNCA gene expression inhibition; HEK-293 SNCA-luciferase knock-in, luminescence, 24 h; Potency, µM (doses to about 57.2 µM), for the others: at the top dose activity change, negative = inhibition, actives largely listed as inhibitors; 0.17% of 140,000 active; AID 1671194;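 also: potency is read from the fitted curve at half-maximal effect; plate controls were DMSO cells for no effect and cell-free wells for full effect; nearly all actives have a fitted effect of over 45% in size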
HEK293 viab: reduces viability of HEK-293 SNCA reporter cells. HEK-293-SNCA-luc viability, GF-AFC fluorescence, 24 h. Potency, µM (top dose mostly 57.1 µM), without a hit: at the top dose activity change, negative = cytotoxicity, hits mostly cytotoxic. 0.12% of 150,000 active;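 also: potency is read from the fitted curve at half-maximal effect; 0% = DMSO-treated cells and -100% = medium-only wells without cells; nearly all actives have a fitted effect of over 30% in size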
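Cytotoxicity counterscreen: after 24 h compound treatment of genome-edited SNCA-luciferase HEK-293 cells, live-cell protease substrate GF-AFC read by fluorescence after 30 min; activity scaled between DMSO (0%) and medium-only (-100%), curves Hill-fitted.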
* = called active by the depositor; i = inactive; u = inconclusive; x = no result given; ! = repeats disagree; [ ] = remark or other dose. Unless noted, calls follow the shape of the dose curve; as a rule, active = well fitted curve in the direction sought with a large enough effect; inconclusive = small, poorly fitted or top-dose-only effect, or another doubt; inactive = no such curve, though single readings can be large; an effect the other way counts as inactive or inconclusive.

SMILES	KDM5B inhibitor	IP6K1 inh	SNCA expr inhib	HEK293 viab
CCn1ccc(C(=O)N2[C@H]3CC[C@@H]2c2cnc(C)nc2C3)n1	i	30	23%	-1%
CN1CCCCC1Cn1cc(C(=O)c2cc([N+](=O)[O-])ccc2I)c2ccccc21 (stereo not drawn)	x	17	x	24µM*
COc1cc2c(cc1OCc1ccncc1)NC(=O)C21CCN(Cc2ccccc2)CC1	i	-22	-19%[87.6 µM]	-11%[87.6 µM]
CC(=O)c1c(C)[nH]c(C(=O)C(C)N(C)Cc2cccc(F)c2)c1C (stereo not drawn)	i	x	x	x
C#C[C@H]1CN2CC[C@H]1C[C@@H]2CNC(=O)c1ccc(N(C)C)cc1	i	-2	6%[87.6 µM]	-9%[87.6 µM]
Cn1nc2n(c1=O)CCC(NC(=O)c1nn(C)c3ccccc13)CC2 (stereo not drawn)	18µM*	-12	-24%	10%
CN1c2ncccc2CN(Cc2ccccc2)CC[C@H]1CO	32µM*	-13	13%[87.6 µM]	-2%[87.6 µM]
COc1cc2c(cc1OC1CCCC1)NC(=O)C21CCN(C(=O)c2cccc(C#N)c2)CC1	i	-4	-21%	-4%
Cc1nc(-c2ccc(C(F)(F)F)cc2)cc([C@H]2CN3CC[C@H]2C[C@@H]3CNC(=O)CCCC(=O)O)n1	i	3	-25%	5%
CCCn1c(C)cnc1CCNC(=O)c1nn(C)c2ccccc12	25µM*	-6	24%	-6%
Cc1cccc(-n2nnnc2C2(N)CCCCC2)c1	i	x	x	x
COc1ccc2c(c1OC)CN1CCc3cc4c(cc3C1C2)OCO4 (stereo not drawn)	x	14	3µM*!	u
O=C1CO[C@H]2CN(Cc3ncc[nH]3)C[C@H]2N1Cc1ccncc1	35µM*	4	-6%[87.6 µM]	6%[87.6 µM]
CC[C@H]1CN2CC[C@H]1C[C@@H]2COC(=O)Nc1cccc2ccccc12	32µM*	2	9%[87.6 µM]	2%[87.6 µM]
O=C(O)CCCC(=O)N1C[C@@H]2C[C@H](C1)c1ccc(-c3ccc(Cl)cc3)c(=O)n1C2	40µM*	-3	-5%[87.6 µM]	4%[87.6 µM]
CCn1cc(CN2CCN(C(=O)Cc3cccs3)CC2)ccc1=O	13µM*	1	21%	-14%
COc1ccccc1-c1cc([C@H]2CN3CC[C@H]2C[C@@H]3COC(=O)NC(C)C)nc(C)n1	40µM*	4	u	0%[87.6 µM]
COc1cc2c(cc1Oc1ccccc1)NC(=O)C21CCN(C(=O)c2cnccn2)CC1	i	-14	-2%[87.6 µM]	-6%[87.6 µM]
OCC1CN(c2ncccn2)CC12CCNCC2 (stereo not drawn)	32µM*	13	8%	0%
O=c1c(-c2cccs2)ccc2n1C[C@H]1C[C@@H]2CN(C2CCOCC2)C1	35µM*	-2	0%[87.6 µM]	u
O=C(c1ccccc1)N1C[C@@H]2C[C@H](C1)c1c(-c3cncnc3)ccc(=O)n1C2	u	-5	-19%[87.6 µM]	0%[87.6 µM]
CCNC(=O)NC[C@H]1C[C@@H]2CCN1C[C@@H]2c1cc(-c2ccccc2)nc(C)n1	u	25	-2%[87.6 µM]	-14%[87.6 µM]
COc1cc2c(cc1Oc1cccc(N(C)C)c1)NC(=O)C21CCN(C(=O)C2CCC2)CC1	i	-10	-28%	4%
c1cnc2c(c1)NC1(CCCNC1)C(=NC1CCCC1)N2 (stereo not drawn)	25µM*	0	1%	7%
C[C@]12CCC(=O)C=C1CC[C@@H]1[C@H]3CC[C@](C)(O)[C@@]3(C)CC[C@@H]12	x	22	-16%[87.6 µM]	u
SMILES	KDM5B inhibitor	IP6K1 inh	SNCA expr inhib	HEK293 viab
O=C(O)CSCC(=O)N1C[C@@H]2C[C@H](C1)c1ccc(-c3cccc(C(F)(F)F)c3)c(=O)n1C2	32µM*	12	-8%	-1%
COC1CC(O[C@H]2CC[C@@]3(C)C(=CCC4C3C(O)[C@@H](O)[C@]3(C)[C@@H](C(C)=O)CC[C@]43O)C2)OC(C)C1OC1CC(OC)C(OC2OC(C)C(O)C(O)C2O)C(C)O1 (stereo partly drawn)	x	17	x	-19%[12.5 µM]
Cn1cc(-c2cnc3[nH]cc(CC(=O)N4CCN(Cc5ccccc5)CC4)c3c2)cn1	28µM*	-4	-5%[87.6 µM]	1%[87.6 µM]
CC(=O)Nc1ccc(S(=O)(=O)NC[C@H]2C[C@@H]3CCN2C[C@@H]3c2cc(-c3ccco3)nc(C)n2)cc1	32µM*	2	-3%	3%
CC[C@H]1CN2CC[C@H]1C[C@@H]2COC(=O)Nc1ccc(C(C)(C)C)cc1	28µM*	-13	-14%[87.6 µM]	-23%[87.6 µM]
O=C1CO[C@H]2CN(Cc3ccco3)C[C@H]2N1Cc1cccnc1	i	-3	10%[87.6 µM]	-3%[87.6 µM]
COCCC(=O)N1C[C@@H]2C[C@H](C1)c1ccc(-c3cccc(C(F)(F)F)c3)c(=O)n1C2	40µM*	7	-10%[87.6 µM]	-11%[87.6 µM]
Cc1noc(C)c1S(=O)(=O)N1C[C@@H]2CCN(C)C[C@]2(C(=O)O)C1	i	0	-6%	-2%
CCCNC(=O)OC[C@H]1C[C@@H]2CCN1C[C@@H]2c1cc(-c2cccs2)nc(C)n1	i	6	10%[87.6 µM]	-8%[87.6 µM]
COc1cc2c(cc1CCc1ccccc1)N([S+](=O)([O-])c1ccc3c(c1)CCO3)CC21CCN(C(C)=O)CC1	28µM*	-4	u	-9%
CC[C@H]1CN2CC[C@H]1C[C@@H]2CNC(=O)c1ccc2ccccc2c1	i	-7	2%[87.6 µM]	-2%[87.6 µM]
Cc1nc(-c2ccc(N(C)C)cc2)cc([C@H]2CN3CC[C@H]2C[C@@H]3COC(=O)NC(C)C)n1	28µM*	-9	-17%	-12%
COc1cc2c(cc1Oc1ccccc1)NC(=O)C21CCN(c2ncc(F)cn2)CC1	32µM*	-21	u	-9%[87.6 µM]
O=[S+]1([O-])NC2(CCN(Cc3ccncc3)C2)COc2ccncc21 (stereo not drawn)	40µM*	2	4%	-1%
C=C[C@H]1CN2CC[C@H]1C[C@@H]2CNCc1ccc(OC)cc1	u	5	16%[87.6 µM]	-7%[87.6 µM]
C=C(C)CN1CCN(Cc2ccc(OC)cc2)CC1	i	x	x	x
CCCS(=O)(=O)Nc1ccc(=O)n2c1[C@@H]1C[C@@H](CN(C(=O)Nc3ccc(OC)cc3)C1)C2	28µM*	1	4%	-2%
COc1cccc(N2CC3CCC(C2)N3CC(F)(F)F)n1	100µM*	5	-3%	-6%
Cc1nc(-c2ccco2)cc([C@H]2CN3CC[C@H]2C[C@@H]3CNC(=O)Cc2cccs2)n1	18µM*	7	20%[87.6 µM]	0%[87.6 µM]
Cc1nc(-c2ccccc2Br)cc([C@H]2CN3CC[C@H]2C[C@@H]3CNC(=O)c2ccc(N(C)C)cc2)n1	i	-6	-22%	-28%
CCNC(=O)N1[C@H]2CC[C@@H]1c1cnc(-c3ccc(F)cc3)nc1C2	i	11	34%	4%
C[C@@H](CN1CCC2(CC1)C(=O)NCN2c1cccc(F)c1)NC(=O)c1ccc(Br)cc1	x	9	x	-24%
COc1ccccc1-c1cc([C@H]2CN3CC[C@H]2C[C@@H]3CNS(=O)(=O)c2ccc(NC(C)=O)cc2)nc(C)n1	32µM*	-3	-2%	-21%
Cc1nc(-c2ccco2)cc([C@H]2CN3CC[C@H]2C[C@@H]3CNC(=O)Nc2ccccc2)n1	u	-8	u	-19%[87.6 µM]
O=C(Cc1n[nH]c(=O)c2ccccc12)N1CCN(Cc2cccc3ccccc23)CC1	i	x	x	x
C=C1[C@@H](C)C2[C@H](Cc3ccccc3)NC(=O)[C@@]23C(/C=C/C[C@H](C)C[C@@](C)(O)/C=C/[C@@H]3OC(C)=O)[C@@H]1O (stereo partly drawn)	x	-1	x	-23%
